Rows were chosen to be rich in hits. Some 4.7% of all compounds tested hit in one or more screens of this group.
GDH-TPI counter: GDH-TPI coupling enzyme inhibitors, primary screen, artefact control for M. tuberculosis FBA inhibitor project, biochemical, absorbance, full deck; GDH-TPI coupled enzyme counterscreen, NADH absorbance; inhibition, % at 4.8 µM; 360,000 compounds, 1.2% hits; AID 588335, 2011;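 also: 0% = DMSO wells and 100% = wells lacking the enzyme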
FBA Mtb inh: Mtb FBA enzyme inhibitors, primary screen, biochemical, fluorescence, strain H37Rv. Fructose-bisphosphate aldolase (Mycobacterium tuberculosis (strain ATCC 25618 / H37Rv)), …. purified M. tuberculosis FBA, fluorescence read-out. inhibition, % at 1 µM. 360,000 compounds, 2.3% hits. AID 588726, 2011; in the data active = inhibition above about 27%;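 also: 0% = vehicle and 100% = reference inhibitor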
Target sequence (P9WQA3 whole entry, looked up): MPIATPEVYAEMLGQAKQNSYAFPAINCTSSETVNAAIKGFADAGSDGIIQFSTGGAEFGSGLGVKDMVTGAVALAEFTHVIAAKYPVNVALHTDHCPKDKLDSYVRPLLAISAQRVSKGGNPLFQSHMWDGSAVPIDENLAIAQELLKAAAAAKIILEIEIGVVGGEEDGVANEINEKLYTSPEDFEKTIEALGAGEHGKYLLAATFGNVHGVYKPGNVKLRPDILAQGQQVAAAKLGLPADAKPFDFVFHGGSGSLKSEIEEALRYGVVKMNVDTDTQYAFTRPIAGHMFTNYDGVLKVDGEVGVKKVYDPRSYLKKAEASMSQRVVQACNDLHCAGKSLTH
VHR inh abs: VHR1 phosphatase inhibitors, primary screen, biochemical, absorbance, uHTS. recombinant VHR phosphatase, pNPP absorbance. inhibition, % at 13.3 µM. 290,000 compounds, 0.52% hits. AID 1654, 2009; in the data active = inhibition above about 50%
Target sequence (P51452 whole entry, looked up): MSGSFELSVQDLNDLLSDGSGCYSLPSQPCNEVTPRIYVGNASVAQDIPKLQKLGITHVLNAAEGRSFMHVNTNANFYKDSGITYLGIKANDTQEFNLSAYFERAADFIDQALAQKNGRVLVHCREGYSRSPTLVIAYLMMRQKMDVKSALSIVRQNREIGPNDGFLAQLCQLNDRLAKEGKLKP
RecA intein inh: Mtb RecA intein splicing inhibitors, primary screen, biochemical, fluorescence, HTS | Protein RecA (Mycobacterium tuberculosis (strain ATCC 25618 / H37Rv)), P9WHJ3 | cell-free RecA intein splicing | inhibition, % (no concentration beside the values) | 290,000 compounds, 0.75% hits; in the data active = inhibition above about 30%;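 also: 0% = vehicle wells and 100% = reference inhibitor control wells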
SARS 3CLpro inh: SARS-CoV 3CLpro protease inhibitors, primary screen, biochemical, quenched FRET | Replicase polyprotein 1ab (Severe acute respiratory syndrome coronavirus), P0C6X7 | recombinant SARS-CoV 3CLpro, quenched FRET peptide cleavage | inhibition, % at 6 µM | 290,000 compounds, 0.14% hits | AID 1706, 2009; in the data active = inhibition above about 12%
CCHF vOTU inh: CCHFV vOTU protease inhibitors, primary screen, biochemical, Pep-AMC substrate, fluorescence. AID 651958, 2012. 370,000 compounds, 0.55% hits. Crimean-Congo hemorrhagic fever virus L polyprotein viral ovarian tumor (vOTU) protease …. inhibition, % at 11.5 µM; also: 0% = vehicle wells with enzyme and 100% = no enzyme wells
* hit, by the source's call. Rule as the data show it, unless noted: active = inhibition above about 30%; inactive = the rest.

Screening CC(C)N1CC2(CC(c3ccccc3C(F)(F)F)=NO2)CN1C(=O)c1ccc(C(C)(C)C)cc1 (stereo unspecified) returned GDH-TPI counter 5, FBA Mtb inh -2 and CCHF vOTU inh 17.
Screening CC(=O)NNC(=O)c1cc2c3ccccc3n(C)c2s1 returned GDH-TPI counter 20, FBA Mtb inh 8, VHR inh abs 17, SARS 3CLpro inh 1 and CCHF vOTU inh 7.
COc1ccc2cc3cc(C(=O)NCCN4CCN(Cc5ccccc5)CC4)oc3nc2c1 was read as GDH-TPI counter 20, FBA Mtb inh active, VHR inh abs 47, RecA intein inh -2, SARS 3CLpro inh -9 and CCHF vOTU inh -269.
Screening CCn1cc(C(=O)NCc2cccc(F)c2)c(=O)c2cc(F)c(N3CCN(C(=O)c4ccco4)CC3)cc21 returned GDH-TPI counter 1, FBA Mtb inh 38*, VHR inh abs 6, RecA intein inh 3, SARS 3CLpro inh 2 and CCHF vOTU inh -2.
CC(OC(=O)CC1Sc2ccccc2NC1=O)C(=O)N(C)Cc1ccccc1 (stereo unspecified) was read as GDH-TPI counter 1, FBA Mtb inh 3 and CCHF vOTU inh -2.
`O=C(N/N=C/c1ccc(O)cc1)c1ccc(NC(=O)c2ccccc2Br)cc1` gave GDH-TPI counter 42*, FBA Mtb inh -4, VHR inh abs 21, RecA intein inh -1, SARS 3CLpro inh -11 and CCHF vOTU inh 8.
O=C1NC(=S)N/C1=C\c1ccccc1OCc1ccc(C(=O)O)cc1 was read as GDH-TPI counter 42*, FBA Mtb inh 0, VHR inh abs 12, RecA intein inh -2, SARS 3CLpro inh 4 and CCHF vOTU inh 8.
`CCCN1CCN(C(=O)c2ccc(CS(=O)c3ccc(Cl)cc3)o2)CC1` (stereo unspecified) gave GDH-TPI counter -11, FBA Mtb inh -8, VHR inh abs 57*, RecA intein inh -4, SARS 3CLpro inh -11 and CCHF vOTU inh -7.
For O=c1[nH]c(CN2CCN(C/C=C/c3ccccc3)CC2)nc2cc(Cl)ccc12 the results were GDH-TPI counter 1, FBA Mtb inh 3, VHR inh abs 54*, RecA intein inh 1, SARS 3CLpro inh -7 and CCHF vOTU inh -11.
Nc1cc(C(=O)O)c(Oc2ccc(Cl)cc2Cl)cc1C(=O)O was read as GDH-TPI counter -1, FBA Mtb inh active, VHR inh abs 6, RecA intein inh -1, SARS 3CLpro inh -2 and CCHF vOTU inh -211.
`O=C(NN=Cc1ccc(N(CCCl)CCCl)cc1)c1cccnc1` gave GDH-TPI counter 38*, FBA Mtb inh -1 and CCHF vOTU inh 20.
For O=C(N/C(=C/c1ccc(Br)cc1)c1nc2ccccc2[nH]1)c1ccco1 the results were GDH-TPI counter 32*, FBA Mtb inh 5, VHR inh abs 40, RecA intein inh 0, SARS 3CLpro inh 4 and CCHF vOTU inh 8.
`Cc1cc(C)cc(NC(=O)CSc2nnc(CNC(=O)c3ccco3)n2C)c1` gave GDH-TPI counter 4, FBA Mtb inh -2 and CCHF vOTU inh -6.
For NC(=O)c1ccc(N=Cc2c(O)n(Cc3ccco3)c(=O)[nH]c2=O)cc1 the results were GDH-TPI counter 36*, FBA Mtb inh -1, VHR inh abs 1, RecA intein inh 2, SARS 3CLpro inh 0 and CCHF vOTU inh 10.
`C=CCn1c(SCC(=O)Nc2ccccc2OCC)nnc1-c1ccc(C(C)(C)C)cc1` gave CCHF vOTU inh 19.
For Cn1cnnc1Sc1ccc(/C=C/C(=O)c2ccc(O)cc2)cc1[N+](=O)[O-] the results were GDH-TPI counter 37*, FBA Mtb inh -3, VHR inh abs 29, RecA intein inh 1, SARS 3CLpro inh -2 and CCHF vOTU inh -3.
Screening CCN1CCN(CCCNC(=O)c2cc3cc4ccc(OC)cc4nc3o2)CC1 returned GDH-TPI counter 25, FBA Mtb inh active, VHR inh abs 55*, RecA intein inh -3 and SARS 3CLpro inh -6.
For Cc1cc(=O)oc2c3c(cc(OCC(=O)NC(Cc4ccc(Cl)cc4)C(=O)O)c12)OC(C)(C)CC3 (stereo unspecified) the results were GDH-TPI counter 14, FBA Mtb inh active, VHR inh abs 24, RecA intein inh 0, SARS 3CLpro inh 6 and CCHF vOTU inh -188.
COc1cccc(/C=N/Nc2nc3ccccc3n3cnnc23)c1 was read as GDH-TPI counter 22, FBA Mtb inh 0, VHR inh abs 51*, RecA intein inh -3, SARS 3CLpro inh 4 and CCHF vOTU inh -17.
For CCOC(=O)c1ccc(-c2ccc(/C=C(\C#N)C(=O)NCC3CCCO3)o2)cc1 (stereo unspecified) the results were GDH-TPI counter 34*, FBA Mtb inh -1, VHR inh abs 13, RecA intein inh -62, SARS 3CLpro inh -3 and CCHF vOTU inh -7.
Cc1cc(C(=O)N2CCCC(Nc3ccc(F)cc3)C2)c(C)o1 (stereo unspecified) was read as GDH-TPI counter 4, FBA Mtb inh -1, VHR inh abs 8, RecA intein inh -1, SARS 3CLpro inh -3 and CCHF vOTU inh -7.
`CCOC(=O)C1CCN(C(=O)c2ccc(C)o2)CC1` gave GDH-TPI counter -2, FBA Mtb inh -1 and CCHF vOTU inh -17.
Screening CCOc1cc(C(=O)NCCN2C(=O)S/C(=C\c3cccnc3)C2=O)cc(OCC)c1OCC returned GDH-TPI counter 5, FBA Mtb inh 2, VHR inh abs 53*, RecA intein inh 13, SARS 3CLpro inh 2 and CCHF vOTU inh 3.
`COc1ccc(NC(=O)CC2C(=O)Nc3ccccc3N2CC(=O)N2CCCC2)cc1` (stereo unspecified) gave GDH-TPI counter 0, FBA Mtb inh 2 and CCHF vOTU inh 4.
For CNc1cccc(-c2ccc(C(=O)N3CCOCC3)cc2)n1 the results were GDH-TPI counter 15, FBA Mtb inh 10 and CCHF vOTU inh -8.
`COc1ccc(NC(=O)CN2CCN(CC(=O)Nc3ccc(OC)cc3)CC2)cc1` gave GDH-TPI counter -3, FBA Mtb inh 2, VHR inh abs 27, RecA intein inh 4, SARS 3CLpro inh -1 and CCHF vOTU inh -3.
O=C(COC(=O)c1cc2ccccc2o1)NCc1ccco1 was read as GDH-TPI counter 7, FBA Mtb inh 1 and CCHF vOTU inh 27.
